Results on 6 compounds are retold here after PubChem BioAssay (Tox21).

Experiment [1] concerns the target Luciferin 4-monooxygenase (Photinus pyralis) (UniProt P08659). Put plainly: qHTS assay to identify small molecule inhibitors of firefly luciferase (AID 1224835). Further: nearly all actives have a fitted effect of over 25% in size. Further: potency means the concentration at half of the fitted maximal effect. The method in brief:
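Biochemical qHTS: compounds run as interplate titrations against purified firefly enzyme, with D-luciferin and ATP each at its KM concentration. Light output recorded by CCD imaging.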
Background: qHTS replaces the single test concentration by a dilution series.

The nature of experiment [2]: qHTS assay to identify small molecule agonists of the constitutive androstane receptor (CAR) signaling pathway - cell viability counter screen (AID 1224836). Further: nearly all actives have a fitted effect of over 45% in size. Further: potency means the concentration at half of the fitted maximal effect. The method in brief: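 HepG2-CYP2B6-hCAR, 2500 cells/well, 4 h pre-incubation; cpd 15 conc + PK11195 0.75 uM final; 23 h, 37 C/5% CO2; CellTiter-Fluor, fluorescence.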
Experiment [3] is described as follows: qHTS assay to identify small molecule antagonists of the constitutive androstane receptor (CAR) signaling pathway - cell viability counter screen (AID 1224837). Further: nearly all actives have a fitted effect of over 45% in size. Further: potency means the concentration at half of the fitted maximal effect. The method in brief: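 In quantitative HTS format, compounds at 15 concentrations were applied to HepG2 cells double-transfected with hCAR and CYP2B6-2.2kb under 50 nM CITCO stimulation; live-cell protease activity was read after 23 hr via CellTiter-Fluor.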

Experiment [4] deals with Nuclear receptor subfamily 1 group I member 3 (Homo sapiens) (UniProt Q14994). Put plainly: qHTS assay to identify small molecule antagonists of the constitutive androstane receptor (CAR) signaling pathway (AID 1224838). Further: nearly all actives have a fitted effect of over 40% in size. Further: potency means the concentration at half of the fitted maximal effect. A digest of the protocol: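 CITCO-stimulated (50 nM final) HepG2 cells stably transfected with hCAR and CYP2B6-2.2kb luciferase were exposed to compounds at 15 concentrations for 24 h at 37 C/5% CO2. A luciferase reagent was added and luminescence recorded after 30 min.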

The nature of experiment [5]: qHTS assay to identify small molecule antagonists of the estrogen related receptor signaling pathway with the pleiotropic PPARgamma coactivator (PGC) from Tox21 10K library - cell viability counter screen (AID 1224840; active means well fitted cell-killing curve with a large enough effect in the repeat runs, not every such curve was filed as active; further: nearly all actives have a fitted effect of over 40% in size; further: potency means the concentration at half of the fitted maximal effect). The method in brief: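 Viability counter screen, PGC/ERR cells: 17.5 h compound exposure at 37 C, CellTiter-Fluor fluorescence endpoint.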
Experiment [6] addresses Thyrotropin receptor (Homo sapiens) (UniProt P16473). Put plainly: qHTS assay to identify small molecule agonists of the thyroid stimulating hormone receptor (TSHR) signaling pathway (AID 1224843; calls by dose curve; further: nearly all actives have a fitted effect of over 45% in size; further: potency means the concentration at half of the fitted maximal effect). A digest of the protocol:
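Agonist-mode screen: TSHR HEK293 cells received test chemicals for half an hour at room temperature, then HTRF cAMP detection reagents for one hour prior to fluorescence measurement. Each chemical ran as a 15-concentration series, triplicated.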

The nature of experiment [7]: qHTS assay to identify small molecule agonists of the hypoxia (HIF-1) signaling pathway - cell viability counter screen (AID 1224844; calls by dose curve; further: nearly all actives have a fitted effect of over 50% in size; further: potency means the concentration at half of the fitted maximal effect). The method in brief:
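Same wells as the HIF-1 reporter screen; ME-180 cells carrying HRE-bla, 17 hr treatment at 37C; CellTiter-Glo luminescence read after 30 min at room temperature.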

Experiment [8] is described as follows: qHTS assay to identify small molecule agonists of H2AX (AID 1224845; active means well fitted activation curve with a large enough effect in the signal ratio in the repeat runs, not every such curve was filed as active; the % refers to the signal ratio; further: potency means the concentration at half of the fitted maximal effect). A digest of the protocol:
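Wild-type CHO-K1 cells, plated overnight, exposed 3hr at 37C to 15 concentrations (0.76% DMSO final). Lysed, then HTRF anti-pH2AX (S139) cryptate and anti-H2AX-d2 antibodies, 24 hr room temperature; 665/620 nm emission read.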

The nature of experiment [9]: qHTS assay to identify small molecule agonists of the hypoxia (HIF-1) signaling pathway (AID 1224846; active means well fitted activation curve with a large enough effect in the signal ratio in the repeat runs, not every such curve was filed as active; the % refers to the signal ratio). A digest of the protocol:
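In ME-180 cells bearing an HRE-bla construct, 17 h treatment with DMSO-dissolved compounds at 37C was followed by CCF4-AM loading to quantify reporter induction.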

Experiment [10] can be described thus: qHTS assay to identify small molecule agonists of H2AX - cell viability counter screen (AID 1224847; calls by dose curve; further: nearly all actives have a fitted effect of over 30% in size; further: potency means the concentration at half of the fitted maximal effect). The method in brief: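 Cells plated first: CHO-K1, 1000 per well in 10% FBS medium, incubated overnight at 37C. Then 15-point compound titration added (final DMSO 0.76%) for 3 hr. Finally CellTiter-Glo added and luminescence read.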
Experiment [11] in a line: qHTS RealTime-Glo MT Cell Viability Assay in HepG2 cells - 24 hour (AID 1224867). Further: nearly all actives have a fitted effect of over 50% in size. Further: potency means the concentration at half of the fitted maximal effect. The method in brief:
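HepG2 suspension premixed with RealTime-Glo reagents is plated at 600 cells per well and left 5 h at 37 C/5% CO2. Compounds in DMSO then go in, and bioluminescence reflecting viable cell number is recorded over 40 h.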

Experiment [12] in a line: qHTS RealTime-Glo MT Cell Viability Assay in HEK293 cells - 32 hour (AID 1224868). Further: nearly all actives have a fitted effect of over 50% in size. Further: potency means the concentration at half of the fitted maximal effect. A digest of the protocol:
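Reads taken at 0, 8, 16, 24, 32 and 40 h from the same wells. HEK293 cells (600/well) carried RealTime-Glo reagents from seeding, with compound added after a 5 h settle at 37 C.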

Experiment [13] is described as follows: A CellTox Green Cytotoxicity Assay to monitor cytotoxicity in HEK293 cells - 0 hour (AID 1224869). Further: nearly all actives have a fitted effect of over 50% in size. Further: potency means the concentration at half of the fitted maximal effect. A digest of the protocol:
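Homogeneous no-lysis format: HEK293 cell suspension mixed with CellTox Green reagent, seeded, incubated 5 h at 37 C/5% CO2, then dosed by pintool with compound in DMSO.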

Experiment [14] can be described thus: qHTS RealTime-Glo MT Cell Viability Assay in HepG2 cells - 40 hour (AID 1224870). Further: nearly all actives have a fitted effect of over 50% in size. Further: potency means the concentration at half of the fitted maximal effect. The method in brief: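 HepG2 cells (600/well) mixed with RealTime-Glo MT reagent, settled 5 h at 37 C/5% CO2 before compound addition. Nonlytic NanoLuc luminescence from viable-cell prosubstrate reduction read repeatedly during 40 h treatment at 37 C.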
Experiment [15] in a line: qHTS assay to identify small molecule antagonists of the estrogen related receptor (ERR) signaling pathway from Tox21 library - cell viability counter screen (AID 1224834). Further: nearly all actives have a fitted effect of over 30% in size. Further: potency means the concentration at half of the fitted maximal effect. A digest of the protocol: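 In this quantitative HTS format, ERR cells receive compounds in DMSO and are incubated for 17.5 h at 37 C. Live-cell protease activity is then detected with CellTiter-Fluor.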

Experiment [16] can be described thus: qHTS assay to identify small molecule antagonists of the estrogen related receptor signaling pathway with the pleiotropic PPARgamma coactivator (PGC) from Tox21 10K library (AID 1224841; call rule not given here; further: potency means the concentration at half of the fitted maximal effect). A digest of the protocol: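 In the PGC/ERR line, DMSO solutions of test chemicals are pin-delivered to 2,000 cells/well six hours after dispensing. Following eighteen hours' incubation, One-Glo reagent is added and luminescence recorded.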

Experiment [17] is described as follows: qHTS assay to identify small molecule agonists of the estrogen related receptor signaling pathway with the pleiotropic PPARgamma coactivator (PGC) from Tox21 10K library (AID 1224842). Further: nearly all actives have a fitted effect of over 15% in size. The method in brief: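 PGC/ERR reporter cell line, 2,000 cells per well, incubated 6 h at 37 C before 23 nL compound in DMSO was added. After 18 h at 37 C, One-Glo luminescence read following 30 min at room temperature.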

Experiment [18] is described as follows: qHTS assay to identify small molecule antagonists of the estrogen related receptor (ERR) signaling pathway from Tox21 library (AID 1224848). Further: nearly all actives have a fitted effect of over 50% in size. A digest of the protocol:
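Quantitative high-throughput format: ERR reporter cells (2,000/well) pre-incubated 6 h, treated 18 h at 37 C with compounds in DMSO alongside positive and negative controls, then read by ONE-Glo luminescence.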

The nature of experiment [19]: qHTS assay to identify small molecule agonists of the estrogen related receptor (ERR) signaling pathway from Tox21 library (AID 1224849; calls by dose curve; further: nearly all actives have a fitted effect of over 15% in size). As to conditions: ERR reporter cell line, ONE-Glo luciferase, 18 h. The method in brief:
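Reporter cells (ERR, NTP source) treated with Tox21 10K compounds 18 h, 37 C. Readout: ONE-Glo luminescence, 30 min RT.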

The structures appear in SMILES notation. Several values for one entry are separate records, joined by “and”; a condition that tells them apart may be missing. Equal entries are not always repeated. Inconclusive results are not listed. Some compounds were tested as several samples or in several runs, with calls that do not always agree. Activity calls are given as the source filed them. Unless noted, the call rests on the fitted dose curve; in most records, active means well fitted curve in the direction sought with a large enough effect in the repeat runs; inconclusive means weak or mixed curves; inactive means no such curve, though single readings can be large; an effect the other way counts as inactive or inconclusive.
On the % scale 0 is the no-effect control and ±100 the full control effect.

Sequence of Nuclear receptor subfamily 1 group I member 3 (Homo sapiens) (Q14994 whole entry, looked up): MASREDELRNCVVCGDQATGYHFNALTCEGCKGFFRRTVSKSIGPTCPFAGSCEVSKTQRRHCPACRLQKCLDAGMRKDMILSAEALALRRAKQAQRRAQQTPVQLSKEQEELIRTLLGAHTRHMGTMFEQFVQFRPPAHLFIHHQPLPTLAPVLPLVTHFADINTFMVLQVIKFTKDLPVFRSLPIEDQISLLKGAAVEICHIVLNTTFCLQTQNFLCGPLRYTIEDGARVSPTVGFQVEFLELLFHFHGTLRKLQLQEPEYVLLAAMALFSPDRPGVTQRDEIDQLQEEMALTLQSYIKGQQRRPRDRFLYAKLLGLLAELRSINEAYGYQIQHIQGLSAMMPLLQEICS
Sequence of Luciferin 4-monooxygenase (Photinus pyralis) (P08659 whole entry, looked up): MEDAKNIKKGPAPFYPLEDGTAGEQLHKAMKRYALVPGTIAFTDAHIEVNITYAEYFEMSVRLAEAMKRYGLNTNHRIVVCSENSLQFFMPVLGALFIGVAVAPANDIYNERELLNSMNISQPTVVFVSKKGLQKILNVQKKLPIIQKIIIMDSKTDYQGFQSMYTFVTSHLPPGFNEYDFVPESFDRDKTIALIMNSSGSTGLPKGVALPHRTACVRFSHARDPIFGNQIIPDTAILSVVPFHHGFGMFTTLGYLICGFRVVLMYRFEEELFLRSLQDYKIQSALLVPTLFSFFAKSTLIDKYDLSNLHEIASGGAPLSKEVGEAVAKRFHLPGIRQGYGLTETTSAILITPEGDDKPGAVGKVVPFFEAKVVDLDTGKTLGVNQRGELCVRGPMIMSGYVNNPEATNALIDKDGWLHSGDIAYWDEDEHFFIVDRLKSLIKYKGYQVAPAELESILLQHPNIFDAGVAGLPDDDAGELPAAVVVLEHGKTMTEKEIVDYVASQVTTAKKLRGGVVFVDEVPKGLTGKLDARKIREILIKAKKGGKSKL
Sequence of Thyrotropin receptor (Homo sapiens) (P16473 whole entry, looked up): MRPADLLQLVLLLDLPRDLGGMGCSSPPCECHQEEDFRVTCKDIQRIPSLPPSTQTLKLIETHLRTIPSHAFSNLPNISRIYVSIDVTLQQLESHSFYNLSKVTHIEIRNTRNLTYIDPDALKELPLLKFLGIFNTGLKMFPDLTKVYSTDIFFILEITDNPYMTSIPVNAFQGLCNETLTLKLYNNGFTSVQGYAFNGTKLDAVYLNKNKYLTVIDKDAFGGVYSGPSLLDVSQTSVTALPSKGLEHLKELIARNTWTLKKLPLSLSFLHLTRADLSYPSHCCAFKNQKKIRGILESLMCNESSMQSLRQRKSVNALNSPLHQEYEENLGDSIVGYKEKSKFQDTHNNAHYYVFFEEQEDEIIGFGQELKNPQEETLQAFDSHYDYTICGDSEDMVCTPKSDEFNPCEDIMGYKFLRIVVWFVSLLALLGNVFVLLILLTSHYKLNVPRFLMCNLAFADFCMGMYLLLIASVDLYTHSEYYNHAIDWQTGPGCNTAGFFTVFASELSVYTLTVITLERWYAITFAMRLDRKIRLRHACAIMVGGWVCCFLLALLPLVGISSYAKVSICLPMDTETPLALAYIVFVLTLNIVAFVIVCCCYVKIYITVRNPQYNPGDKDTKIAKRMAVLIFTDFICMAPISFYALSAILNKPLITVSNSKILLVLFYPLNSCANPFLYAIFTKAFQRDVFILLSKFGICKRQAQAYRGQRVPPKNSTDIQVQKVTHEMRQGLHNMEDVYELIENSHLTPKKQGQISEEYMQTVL

Consider `C=C[C@@]1(C)CC(=O)[C@]2(O)[C@@]3(C)[C@@H](O)CCC(C)(C)[C@@H]3[C@H](O)[C@H](OC(C)=O)[C@@]2(C)O1`, for which the Potency result in experiment [1], in experiment [2], in experiment [3], in experiment [5], in experiment [8] and in experiment [10] was “inactive” throughout. For the same compound, the Potency result in experiment [11], in experiment [12], in experiment [13] and in [14] was “inactive” in each case. The Potency was 27.3 µM (active) and inactive in experiment [4]; 17.2 nM (active) and 18.8 nM (active) in [6]; 38.9 µM (active) in [7]. The result in experiment [9] was inactive.
As to `O=C(O)c1cc(=O)[nH]c(=O)[nH]1`, the Potency entry in experiment [15], in experiment [1], in [5], in [16], in [17] and in experiment [6] was “inactive” each time. For the same compound, the Potency result in experiment [7], in [8], in experiment [10], in experiment [18], in [11] and in [12] was “inactive” each time. Also, the Potency result in [13] and in [14] was “inactive” throughout. The result in experiment [9] was inactive. Besides, the activity change, positive = activation in experiment [19] (at 92.4 µM (top of the series)) is 2.48% (inactive).
Consider `[O-]/[N+](=N\O)c1ccccc1`, for which the Potency entry in [15], in experiment [4], in experiment [5], in experiment [17], in [6] and in [7] was “inactive” each time. The Potency result in [8], in [10], in experiment [18], in [11], in experiment [12] and in experiment [13] was “inactive” throughout. Besides, the Potency result in experiment [14] was “inactive”. In addition, in experiment [1], the Potency is 35.3 µM (active) and 22.4 µM (active). The call in experiment [9] was inactive. Also, the activity change, positive = activation in experiment [19] (at 92.4 µM (top of the series)) is 4.43% (inactive) and 12.7% (inactive).
Consider `OCCNCCO`, for which the Potency result in experiment [15], in experiment [1], in experiment [3], in experiment [5], in experiment [16] and in experiment [17] was “inactive” throughout. Further, the Potency entry in experiment [6], in experiment [7], in experiment [8], in experiment [10], in experiment [18] and in experiment [11] was “inactive” throughout. Also, the Potency entry in [12], in experiment [13] and in experiment [14] was “inactive” throughout. The compound was called inactive in experiment [9]. Besides, the activity change, positive = activation in experiment [19] (at 92.4 µM (top of the series)) is -2.22% (inactive) and 4.53% (inactive).
Regarding `IC(I)I`, the Potency entry in experiment [15], in experiment [5], in [17], in experiment [6], in [7] and in experiment [8] was “inactive” throughout. Moreover, the Potency result in experiment [10], in experiment [18], in experiment [12] and in experiment [13] was “inactive” throughout. Also, the Potency in experiment [1] was 35.5 µM (active) and 35.6 µM (active); in experiment [16], 48.5 µM (active) and inactive; in [11] it was 38.8 µM (active) and 38.9 µM (active); in [14], 21.8 µM (active) and 4.9 µM (active). Besides, the result in [9] was inactive. For the same compound, the activity change, positive = activation in experiment [19] (at 92.4 µM (top of the series)) was 0.549% (inactive) and 0.511% (inactive).
Take `O=C1OC2(c3ccccc31)c1cc(I)c(O)c(I)c1Oc1c2cc(I)c(O)c1I`: the Potency in experiment [15] is 15.5 µM (active) [middle of 4 runs]; in [2], 15.5 µM (active) [middle of 4 runs]; in experiment [3], 15.4 µM (active) [middle of 4 runs]; in [4], 6.13 µM (active) and inactive and 14.8 µM (active); in experiment [5], 13.7 µM (active) and 19.6 µM (active) and 16.6 µM (active); in [16], 15.4 µM (active) and 15.5 µM (active). The Potency in experiment [8] is 51.1 µM (active); in experiment [10], 11.3 µM (active) and 28.7 µM (active) and 8.65 µM (active); in experiment [11] it was 39 µM (active) and 27.9 µM (active); in experiment [12] it was 49.1 µM (active) and inactive; in experiment [13], 15.5 µM (active) [middle of 4 runs]; in experiment [14], 24.6 µM (active) and 12.4 µM (active) and 29.8 µM (active). The Potency result in experiment [17], in experiment [7] and in experiment [18] was “inactive” throughout. In addition, the compound was classed as inactive in [9]. Also, the activity change, positive = activation in experiment [19] (at 42.5 µM (top of the series)) is -27.3% (inactive) and -18.3% (inactive) and -7.34% (inactive); in experiment [19] (at 92.4 µM (top of the series)), -20.6% (inactive).
